Screens from PubChem.
Many of the other results were omitted from the sample, so hits are more common in it than they were.
Tg IFNy HTS – T. gondii growth inhibition under IFN-gamma | Toxoplasma gondii growth in IFN-gamma-treated host cells; active compounds read low | activity change, negative = inhibition, % (test concentration not listed) | actives 3.8% (n = 69,000); in the data active = activity change below about -70%, passing the limit was not always enough;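 also: host cells are HeLa cells infected with Toxoplasma gondii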
Starred values were filed as active, the others as inactive; ! = not active in a repeat.

Results for O=c1[nH]ccc2c1c(=O)[nH]c1ccccc12 ?
Tg IFNy HTS: -100*

How did CCN(CC1CCOCC1)C(=O)CCc1nc(-c2ccccc2C)no1 do in these assays?
Tg IFNy HTS: 4

How did COc1cccc(-c2nc(Cn3nnc(C(=O)Nc4ccc(Cl)c(Cl)c4)c3C)c(C)o2)c1OC do in these assays?
Tg IFNy HTS: 55

What do the screens show for `Cc1oc(-c2ccc(C(=O)NCCC(C)C)cc2)nc1CN1CCc2ccccc21`?
Tg IFNy HTS: 64

What do the screens show for `CN(C)C(=O)N1CCC2(CC1)CC(NCc1nccn1C)c1ccccc12` (centres undefined)?
Tg IFNy HTS: 4

Results for CO[C@@H]1CN(C)C(=O)c2cc(NC(=O)c3ccc(Oc4ccccc4)cc3)ccc2OC[C@@H](C)NC[C@H]1C ?
Tg IFNy HTS: -119*

How did Cc1ccc2c(c1C)-n1cccc1C1(CCN(C(=O)CCC3CCCC3)CC1)N2 do in these assays?
Tg IFNy HTS: 33

How did CC1(C)C(=O)C=C[C@@]2(C)C1CC(=O)[C@]1(C)C2CC[C@@]2(C)[C@H](c3ccoc3)OC(=O)[C@H]3O[C@]321 (some centres undefined) do in these assays?
Tg IFNy HTS: 25

What do the screens show for `COc1c[nH]c(C(=O)N2CCCC(C(=O)c3ccc(Cl)cc3C)C2)cc1=O` (centres undefined)?
Tg IFNy HTS: 4

How did CCc1ccc(NC(=O)Cn2ncc3c(N4CCN(c5ccccc5)CC4)ncnc32)cc1 do in these assays?
Tg IFNy HTS: -66

What do the screens show for `O=C(O)c1ccccc1C(=O)N1CCN(c2nc(-c3ccccc3)ns2)CC1`?
Tg IFNy HTS: -38

Results for CCCCc1ncc(CN2CC[C@H](O)C[C@@H]2C(=O)O)[nH]1 ?
Tg IFNy HTS: -49

Results for Cc1cccc(NC(=O)N2CCC[C@]3(C(=O)N(C)C)CN(Cc4cnn(C)c4)C[C@H]3C2)c1 ?
Tg IFNy HTS: 3

Results for COc1ccc(C(=O)CC(=O)O)c2c1C=CC(C)(C)O2 ?
Tg IFNy HTS: 10

How did S=C(Nc1ccc(Oc2ccc(Cl)cc2)cc1)Nc1cccc(Cl)c1Cl do in these assays?
Tg IFNy HTS: -32

What do the screens show for `COC(=O)C1=C(C)NC(C)=C([N+](=O)[O-])[C@H]1c1ccccc1C(F)(F)F`?
Tg IFNy HTS: -34

How did CCc1[nH]c2c(CNS(=O)(=O)c3cnn(C)c3C)cc(C)cc2c1C do in these assays?
Tg IFNy HTS: 0

Results for Cn1cc(CC(=O)NCc2cnn3ccccc23)c2ccccc21 ?
Tg IFNy HTS: 42

What do the screens show for `CC(C)c1nccn1Cc1cc(C(=O)NCC2OCCc3ccccc32)n[nH]1` (centres undefined)?
Tg IFNy HTS: -2

What do the screens show for `COc1ccc(-c2ccnc(-c3cccs3)n2)cc1`?
Tg IFNy HTS: -103*

How did CCc1ccc(C(=O)N2CCC3(CC2)Nc2cc(OC)ccc2-n2cccc23)cc1 do in these assays?
Tg IFNy HTS: 16

How did C[C@H](NC(=O)C[C@H]1CC[C@H]2[C@@H](COc3ccc(NS(=O)(=O)c4ccc(Cl)cc4)cc3C(=O)N2C)O1)c1ccccc1 do in these assays?
Tg IFNy HTS: -37

How did O=C(Nc1ccccc1N1CCCCC1)c1nsc(Cl)c1Cl do in these assays?
Tg IFNy HTS: -20

How did COc1ccc(C(=O)Nc2ccc(-c3nc(Cn4nc(C)c(C)c4C)c(C)o3)cc2)cc1 do in these assays?
Tg IFNy HTS: -93*

What do the screens show for `CCC(C)C1N=C2c3ccccc3N=C(SCc3cc(=O)n4cc(Br)ccc4n3)N2C1=O` (centres undefined)?
Tg IFNy HTS: -5

Results for COCCN1CCC2(CC1)CC(NCc1ccc(C)s1)c1ccccc12 (centres undefined) ?
Tg IFNy HTS: -4

What do the screens show for `Cc1cc(C)c(NC(=O)Cn2ncc3c(N4CCN(c5ccccc5)CC4)ncnc32)c(C)c1`?
Tg IFNy HTS: 53

How did CCc1nc(N)nc(N)c1-c1ccc(Cl)cc1 do in these assays?
Tg IFNy HTS: -95*

Results for Cc1cccc(C)c1NC(=O)C(=O)NCCc1csc(-c2ccc(F)cc2)n1 ?
Tg IFNy HTS: -78*

Results for CCOc1ccc(NC(=O)Cn2c(=O)cc(-c3nc(CC)no3)c3ccccc32)cc1 ?
Tg IFNy HTS: -15

How did COCC1CCC2(CCN(C(=O)C3CC=CC3)CC2)N1S(C)(=O)=O (centres undefined) do in these assays?
Tg IFNy HTS: -2

Results for CCN1CCN(C(=O)CCCc2cn[nH]c2)C(C)C1=O (centres undefined) ?
Tg IFNy HTS: -3

What do the screens show for `c1ccc(CN2CCN(c3ncnc4ccccc34)CC2)cc1`?
Tg IFNy HTS: -86*

What do the screens show for `CN1CC2(CCN(C(=O)c3ccccc3-c3ncc[nH]3)C2)OC1=O` (centres undefined)?
Tg IFNy HTS: 31

How did O=C1NC2(CCc3ccccc31)CCN(Cc1ccc(N3CCCC3=O)cc1)C2 (centres undefined) do in these assays?
Tg IFNy HTS: 64

Results for c1cnc(N2CCC3(CC2)CC(N2CCOCC2)CO3)nc1 (centres undefined) ?
Tg IFNy HTS: -2

Results for Cc1nc(-c2cn(C(C)C)c3ncccc23)sc1C(=O)N1CCCCC1C (centres undefined) ?
Tg IFNy HTS: -106*

Results for O=C(O)COc1ccc(-n2cccc2)cc1 ?
Tg IFNy HTS: -35

How did COc1cccc(-c2nc3c(s2)CN(S(=O)(=O)c2c(C)cc(C)cc2C)CC3)c1 do in these assays?
Tg IFNy HTS: -98*

Results for COc1ccc(CC(=O)N2CCc3nc(-c4ccc(F)cc4)nc(C)c3CC2)cc1 ?
Tg IFNy HTS: -8

How did Cc1ccc2[nH]cc(CCNC(=O)c3cc(-c4ccccn4)nc4ccccc34)c2c1 do in these assays?
Tg IFNy HTS: 61

Results for CC(=O)N1C2CCN(Cc3ccc(C)s3)CC2C[C@H]1CN(C)C (some centres undefined) ?
Tg IFNy HTS: 0

Results for C=CCO[C@@H]1CCN(Cc2csc(C)n2)[C@H]1Cc1cccnc1 ?
Tg IFNy HTS: -22

Results for Cc1ccc(N2C(=O)C(c3ccccc3)C(N3CCOCC3)C2=O)cc1 (centres undefined) ?
Tg IFNy HTS: -57

What do the screens show for `CC/C(=C(\c1ccccc1)c1ccc(OCCN(C)C)cc1)c1ccccc1`?
Tg IFNy HTS: -66

What do the screens show for `CSc1cccc(NC(=O)c2nnn(Cc3nc(-c4ccc(OC(C)C)cc4)oc3C)c2C)c1`?
Tg IFNy HTS: 2

What do the screens show for `COc1cccc(Nc2nc(-c3ccncc3)nc3c2CN(C(=O)OC(C)(C)C)CC3)c1`?
Tg IFNy HTS: -75*

Results for COc1cccc(-c2nc(Cn3nnc(C(=O)Nc4cccc(Cl)c4C)c3C)c(C)o2)c1OC ?
Tg IFNy HTS: -16

Results for COc1ccccc1-c1nc(Cn2nnc(-c3nc(-c4cccnc4)no3)c2C)c(C)o1 ?
Tg IFNy HTS: -3

Results for CSc1nc(N)nc(COc2ccccc2Cl)n1 ?
Tg IFNy HTS: 47

Results for CCOc1cccc(C(=O)Nc2ccc(N3CCN(C(=O)c4ccco4)CC3)cc2)c1 ?
Tg IFNy HTS: -86*

What do the screens show for `CO[C@H]1/C=C\C=C(/C)C(=O)NC2=CC(=O)C(NCCN(C)C)=C(C[C@@H](C)C[C@H](OC)[C@H](O)[C@@H](C)/C=C(\C)[C@@H]1OC(N)=O)C2=O`?
Tg IFNy HTS: -82*!

Results for COc1ccc(-c2cc(-c3ccccc3)nc(N)c2C#N)cc1OC ?
Tg IFNy HTS: 19

Results for COC(=O)c1ccc(OC)c(CN2CCN(CC(C)C)C(=O)C2C)c1 (centres undefined) ?
Tg IFNy HTS: 0

What do the screens show for `COc1ccc(CN2CC3(COC(C(=O)CCN4CCOCC4)C3)c3ccccc32)cc1` (centres undefined)?
Tg IFNy HTS: -36

How did Cc1ccc2[nH]c(=O)c(-c3nc(-c4ccc5c(c4)OCO5)no3)c(O)c2c1 do in these assays?
Tg IFNy HTS: 335

What do the screens show for `CCn1c(-c2cc(NC(=O)c3cccnc3)n[nH]2)cc2ccc(OC)cc21`?
Tg IFNy HTS: -30

What do the screens show for `CCCCCC#CC(=O)Nc1nc2cc(C)c(C)cc2[nH]1`?
Tg IFNy HTS: 84
